Assay results reported in PubChem BioAssay (NCATS).
Results filed as inconclusive are left out. Activity calls are given as the source filed them. The call rests on the fitted dose curve; in most records, active means well fitted inhibition curve with a large enough effect; inconclusive means small, poorly fitted or top-dose-only effect; inactive means flat fitted curve, though single readings scatter.

Tested on: DIV30
Experiment: qHTS profiling for inhibitors of Plasmodium falciparum proliferation (AID 504749); further: nearly all actives have a fitted effect of over 60% in size;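 on activity, negative = inhibition: 0% = DMSO vehicle and full inhibition = artemisinin control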
Conditions: P. falciparum in erythrocytes, SYBR Green DNA, 72 h; series mostly up to 28.7 µM; activity, negative = inhibition: at the top concentration
Summary of the method: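 Parasite proliferation within erythrocytes, 72 h exposure. Endpoint: SYBR Green I fluorescence after overnight lysis at room temperature. Controls: 0.29 uM artemisinin, DMSO.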
Potency means the concentration at half of the fitted maximal effect.

| SMILES | activity, negative = inhibition | Potency |
| --- | --- | --- |
| Nc1nc2c(c(=O)[nH]1)N(C=O)[C@H](CNc1ccc(C(=O)N[C@@H](CCC(=O)O)C(=O)O)cc1)CN2 | -3.88% [at 12.8 µM] (inactive) | – |
| COc1cccc2c1C(=O)c1c(O)c3c(c(O)c1C2=O)C[C@@](O)(C(=O)CO)C[C@@H]3O[C@H]1C[C@H](N)[C@H](OC2CCCCO2)[C@H](C)O1 (stereo partly specified) | – | 6.75 µM (active) |
| COc1ccc2c(c1OC)C(=O)OC2[C@H]1c2c(cc3c(c2OC)OCO3)CCN1C (stereo partly specified) | -7.35% (inactive) | – |
| OCC(O)C(O)C(O)CO (stereo unspecified) | 6.04% (inactive) | – |
| CCC(C(=O)O)C1CCC(C)C(C(C)C(O)C(C)C(=O)C(CC)C2OC3(C=CC(O)[C@@]4(CC[C@](C)(C5CC[C@@](O)(CC)C(C)O5)O4)O3)C(C)CC2C)O1 (stereo partly specified) | – | 0.478 µM (active) |
| COc1ccc([C@@H]2CNC(=O)C2)cc1OC1CCCC1 | 3.07% [at 12.8 µM] (inactive) | – |
